Measured values published in the supplement of paper PMC10646978.
± gives the standard deviation.

What was measured:
Settings in all cases: modulator concentration 10 µM
[1] = test system: RAW-Dual (murine macrophage reporter line); test: NF-kB reporter (SEAP) activity fold change vs agonist alone; higher = enhanced NF-kB activity
Outline: (§1)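 Overnight stimulation with a PRR agonist followed pre-incubation for 1 hour at 37 °C with compound at 10 μM final. This was done in RAW-Dual murine macrophage reporter cells seeded at 50 000 per well in 384-well plates. NF-κB (SEAP, QUANTI-Blue absorbance at 620 nm) and IRF (Lucia luciferase, QUANTI-Luc luminescence) were read from the supernatant. Each reporter's fold change relative to the mean agonist-only control on the same plate was averaged over replicate plates.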

[2] = test system: RAW-Dual (murine macrophage reporter line); test: IRF reporter (Lucia luciferase) activity fold change vs agonist alone; higher = enhanced IRF activity
Outline: as §1

[3] = test system: RAW-Dual (murine macrophage reporter line); test: viability score (confluency relative to resting cells, overnight) (fraction); higher = more viable, active = viable (0.7 or more)
Outline: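 RAW-Dual macrophages in 384-well plates were exposed overnight to compound at 10 μM final. Confluency was imaged with IncuCyte, and two confluency masks were generated with IncuCyte software over all imaged wells. The viability score is confluency expressed relative to resting cells. Compounds were called viable if both masks exceeded 70% of resting cells.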

[4] = agonist: CpG ODN 1826 0.5 ug/mL

Work on `Cc1cc(O)c2c(c1)C(=O)c1cccc(O)c1C2=O` yielded an NF-kB reporter [1, 4] of 0.969 ± 0.08, an NF-kB reporter ([1]; agonist: LPS 0.1 ug/mL) of 1.08 ± 0.1 and an NF-kB reporter ([1]; agonist: MPLA […]) of 1.1 ± 0.024. The IRF reporter ([2]; agonist: 3'3'-cGAMP 10 ug/mL) was 0.894 ± 0.08, the IRF reporter ([2]; agonist: LPS 0.1 ug/mL) was 0.973 ± 0.1 and the IRF reporter ([2]; agonist: MPLA […]) was 0.953 ± 0.11. The viability score [3] was 0.986 (active).
Compound `CC(=O)C1CCC2C3CC=C4CC(O)CCC4(C)C3CCC12C` (stereo not drawn) has an NF-kB reporter [1, 4] of 1.19 ± 0.29, an NF-kB reporter ([1]; agonist: LPS 0.1 ug/mL) of 1.1 ± 0.12 and an NF-kB reporter ([1]; agonist: MPLA […]) of 1.13 ± 0.074. It also gave an IRF reporter ([2]; agonist: 3'3'-cGAMP 10 ug/mL) of 0.887 ± 0.03, an IRF reporter ([2]; agonist: LPS 0.1 ug/mL) of 1.28 ± 0.16 and an IRF reporter ([2]; agonist: MPLA […]) of 1.32 ± 0.16. The viability score [3] was 0.986 (active).
For `Cc1ccccc1N(CC(=O)NCCSc1ccc(Cl)cc1)S(=O)(=O)c1ccccc1`, the NF-kB reporter [1, 4] was 0.66 ± 0.079, the NF-kB reporter ([1]; agonist: LPS 0.1 ug/mL) was 1.01 ± 0.056 and the NF-kB reporter ([1]; agonist: MPLA […]) was 0.851 ± 0.056. For the same compound, the IRF reporter ([2]; agonist: 3'3'-cGAMP 10 ug/mL) was 0.64 ± 0.034, the IRF reporter ([2]; agonist: LPS 0.1 ug/mL) was 1.4 ± 0.11 and the IRF reporter ([2]; agonist: MPLA […]) was 1.1 ± 0.13. For the same compound, the viability score [3] was 1 (active).
Compound `CC(=O)NNC(=O)c1ccncc1` has an NF-kB reporter [1, 4] of 1.13 ± 0.089, an NF-kB reporter ([1]; agonist: LPS 0.1 ug/mL) of 1.13 ± 0.074 and an NF-kB reporter ([1]; agonist: MPLA […]) of 1.03 ± 0.043. For the same compound, the IRF reporter ([2]; agonist: 3'3'-cGAMP 10 ug/mL) was 1 ± 0.15, the IRF reporter ([2]; agonist: LPS 0.1 ug/mL) was 1.07 ± 0.14 and the IRF reporter ([2]; agonist: MPLA […]) was 1.07 ± 0.26. For the same compound, the viability score [3] was 0.996 (active).
For `Cc1ccc(COc2cccc(C=C3SC(=S)NC3=O)c2)cc1`, the NF-kB reporter [1, 4] was 0.611 ± 0.06, the NF-kB reporter ([1]; agonist: LPS 0.1 ug/mL) was 0.803 ± 0.13 and the NF-kB reporter ([1]; agonist: MPLA […]) was 0.992 ± 0.088. It also gave an IRF reporter ([2]; agonist: 3'3'-cGAMP 10 ug/mL) of 0.793 ± 0.08, an IRF reporter ([2]; agonist: LPS 0.1 ug/mL) of 1.18 ± 0.069 and an IRF reporter ([2]; agonist: MPLA […]) of 1.3 ± 0.11. For the same compound, the viability score [3] was 1.02 (active).
`O=C1CSC(=S)N1c1ccc(Cl)cc1` was tested, and the NF-kB reporter [1, 4] was 0.606 ± 0.049, the NF-kB reporter ([1]; agonist: LPS 0.1 ug/mL) was 0.665 ± 0.077 and the NF-kB reporter ([1]; agonist: MPLA […]) was 0.854 ± 0.059. It also gave an IRF reporter ([2]; agonist: 3'3'-cGAMP 10 ug/mL) of 0.389 ± 0.059, an IRF reporter ([2]; agonist: LPS 0.1 ug/mL) of 0.673 ± 0.03 and an IRF reporter ([2]; agonist: MPLA […]) of 0.869 ± 0.11. For the same compound, the viability score [3] was 0.988 (active).
In the case of `O=C(NN=Cc1c(Br)sc2ccccc12)c1cccc(Cl)c1`, the NF-kB reporter [1, 4] is reported as 0.972 ± 0.082, the NF-kB reporter ([1]; agonist: LPS 0.1 ug/mL) is reported as 0.88 ± 0.17 and the NF-kB reporter ([1]; agonist: MPLA […]) is reported as 1.18 ± 0.056. The IRF reporter ([2]; agonist: 3'3'-cGAMP 10 ug/mL) was 0.738 ± 0.12, the IRF reporter ([2]; agonist: LPS 0.1 ug/mL) was 0.952 ± 0.045 and the IRF reporter ([2]; agonist: MPLA […]) was 1.49 ± 0.1. For the same compound, the viability score [3] was 0.887 (active).
In the case of `CC1=CCC(C2Nc3ccccc3-c3nnc(SCc4ccc(C)cc4)nc3O2)CC1` (stereo not drawn), the NF-kB reporter [1, 4] is reported as 1.05 ± 0.13, the NF-kB reporter ([1]; agonist: LPS 0.1 ug/mL) is reported as 1 ± 0.057 and the NF-kB reporter ([1]; agonist: MPLA […]) is reported as 0.881 ± 0.053. For the same compound, the IRF reporter ([2]; agonist: 3'3'-cGAMP 10 ug/mL) was 0.978 ± 0.053, the IRF reporter ([2]; agonist: LPS 0.1 ug/mL) was 1.5 ± 0.1 and the IRF reporter ([2]; agonist: MPLA […]) was 1.22 ± 0.15. The viability score [3] was 1.01 (active).
With `COC(=O)C1=C(C)NC(C)=C(C(=O)OC)C1c1ccccc1[N+](=O)[O-]` the NF-kB reporter [1, 4] was 1.27 ± 0.1, the NF-kB reporter ([1]; agonist: LPS 0.1 ug/mL) was 1.33 ± 0.073 and the NF-kB reporter ([1]; agonist: MPLA […]) was 1.82 ± 0.17. It also gave an IRF reporter ([2]; agonist: 3'3'-cGAMP 10 ug/mL) of 0.374 ± 0.017, an IRF reporter ([2]; agonist: LPS 0.1 ug/mL) of 0.585 ± 0.035 and an IRF reporter ([2]; agonist: MPLA […]) of 0.414 ± 0.038. For the same compound, the viability score [3] was 0.907 (active).
